One may read the inhibition as the change of the read-out against control, counted positive when it falls.

These results are taken from PubChem BioAssay AID1645860 (Buhrlage Lab, Dana-Farber Cancer Institute and Novartis …, 2021).

The structures appear in SMILES notation. In all, about 47,000 compounds went through this assay and about 2,500 (5.3%) were called active. The full list was thinned out, with actives kept by preference. Values without a mark were called inactive. Rule as the data show it: active = inhibition above about 30%; inactive = the rest.

Ubiquitin carboxyl-terminal hydrolase 30 (Homo sapiens), sequence (Q70CQ3 whole entry, looked up): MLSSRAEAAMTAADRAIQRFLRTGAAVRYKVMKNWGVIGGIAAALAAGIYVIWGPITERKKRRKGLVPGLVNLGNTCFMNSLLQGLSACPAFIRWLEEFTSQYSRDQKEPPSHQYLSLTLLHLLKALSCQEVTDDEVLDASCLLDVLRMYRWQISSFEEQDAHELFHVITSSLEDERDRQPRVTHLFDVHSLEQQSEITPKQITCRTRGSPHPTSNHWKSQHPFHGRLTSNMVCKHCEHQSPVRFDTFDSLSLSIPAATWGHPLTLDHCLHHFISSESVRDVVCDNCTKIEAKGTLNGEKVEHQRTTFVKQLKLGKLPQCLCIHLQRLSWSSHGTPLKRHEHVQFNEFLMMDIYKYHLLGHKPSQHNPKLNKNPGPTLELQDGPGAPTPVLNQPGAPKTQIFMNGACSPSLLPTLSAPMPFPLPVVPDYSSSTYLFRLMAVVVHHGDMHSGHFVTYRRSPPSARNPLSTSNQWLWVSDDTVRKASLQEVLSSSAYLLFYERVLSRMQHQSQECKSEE

This assay has as its target Ubiquitin carboxyl-terminal hydrolase 30 (Homo sapiens) (UniProt Q70CQ3). Description: blocks human USP30 ubiquitin-rhodamine cleavage (AID 1645860). Conditions: purified USP30, Ub-rhodamine cleavage fluorescence; at 25 µM; stronger effect = higher value.
In the case of `O=C(C1CCCN(S(=O)(=O)c2ccc(Cl)cc2)C1)N1CCOCC1` (stereo not drawn), the inhibition was 25.3%.
To `COc1ccc(C2CC(=O)c3cnc(NC(=O)c4cc(OC)c(OC)c(OC)c4)nc3C2)c(OC)c1` (stereo not drawn) belongs 24.2%; to `COc1cccc(C(=O)Nc2nccn(-c3cccc(F)c3)c2=O)c1`, 0.051%; to `CC(CCc1ccccc1)NC(=O)/C=C/c1cccc([N+](=O)[O-])c1` (stereo not drawn), 34.1% (active).
For `O=C(CCc1nnc2n(CCc3ccccc3)c(=O)c3ccccc3n12)NCCN1CCCC1`, the inhibition was 13.2%.
To `COc1ccc(CC(=O)Nc2ccc3c(c2)CN(C(=O)c2ccco2)CC3)cc1` belongs 19.1%.
Turning to `COc1ccc(-c2nn(-c3ccccc3)cc2C(=O)N2CCCCC2)cc1`, the inhibition was -1.66%.
Take `Cc1ccc(Cc2nnc(C(=O)NC(C)c3ccccc3)o2)cc1` (stereo not drawn): the inhibition was -0.465%.
The result for `C=C1CCC2[C@](C)(CCC[C@]2(C)C(=O)OC)[C@H]1CCc1ccoc1C[N+](C)(C)Cc1ccccc1` (stereo partly drawn) reads 72.7% (active).
Take `COc1ccc(CNC(=O)c2[nH]nc3c2CCc2ccccc2-3)cc1`: the inhibition is 49.8% (active).
Turning to `O=C(Cn1c(=O)n(Cc2ccc3c(c2)OCO3)c(=O)c2cccnc21)Nc1ccc(F)cc1`, the inhibition was 21.5%.
Regarding `Cn1nc(C(=O)Nc2ccc(F)cc2)c(=O)c2ccccc21`, the inhibition was -0.148%.
With `COC[C@H]1C[C@@H]2CN(S(=O)(=O)c3ccc(F)cc3)C(C)[C@H]1N2C` (stereo partly drawn), the inhibition was -8.47%.
Consider `O=C(C1CCCCC1)N1CCN(c2ncnc3c2nnn3Cc2ccccc2)CC1`, for which the inhibition is 43.1% (active).
Take `Cc1cccc(CN2CCN(CC(=O)NCCN3CCOCC3)C2=O)c1`: the inhibition is -2.8%.
In the case of `CCN1C(=O)CCc2cc(NC(=O)Cc3ccc(OC)c(Cl)c3)ccc21`, the inhibition was -7.67%.
In the case of `O=c1c2ccccc2c(-c2nc(-c3ccncc3)no2)cn1-c1ccc(F)cc1`, the inhibition was 44.8% (active).
Take `O=S(=O)(Nc1ccccc1Cc1ccccc1)c1ccccc1F`: the inhibition was 16.2%.
On to `O=C(Nc1nnc(-c2cccc([N+](=O)[O-])c2)o1)C1CCN(S(=O)(=O)c2ccc3c(c2)CCC3)CC1`, for which the inhibition was 40.6% (active).
Take `Cc1nn(-c2ccc(F)cc2)c2c1C(C(=O)c1cc3ccccc3o1)CC(=O)N2` (stereo not drawn): the inhibition is -18.2%.
`CC(=O)N1CCn2c(nnc2C2CCCN2)C1` (stereo not drawn): the inhibition was 12.2%.
The result for `CC(C)=CCc1cc(O)ccc1O` reads 0.263%; that for `Cn1c(SCc2ccc(Cl)cc2)nnc1-c1ccc2c(c1)OCCO2`, 30.4% (active).
As to `O=C(NCC(=O)N1CCCc2ccccc21)c1cccc2[nH]ccc12`, the inhibition is 5.02%.
Take `O=C(Nc1cccc(S(=O)(=O)N2CCCCCC2)c1)c1ccc(N2CCOCC2)c([N+](=O)[O-])c1`: the inhibition was 47.3% (active).
The result for `Cc1ccc2c(=O)cc(CN(C)Cc3ccc(F)cc3)[nH]c2c1C` reads -7.81%.
The result for `O=C(NCCC(=O)N1CCC2(CC1)NCCc1[nH]cnc12)c1ccc(-c2ccccc2)cc1` reads 0.531%.
On to `Cc1nc(-c2cccc(NC(=O)C3CCN(c4ccccc4)C3=O)c2)no1` (stereo not drawn), for which the inhibition is 42.5% (active).
Consider `Nn1c(SCC(=O)Nc2ccccc2F)nnc1-c1n[nH]c2c1CCC2`, for which the inhibition was -0.125%.
As to `Cc1nc(-c2ccc(C(=O)NCc3ccc4c(c3)OCO4)cc2)cs1`, the inhibition is 46.2% (active).
`O=C(Nc1cnc(N2CCCC2)nc1)c1ccco1`: the inhibition was -2.69%.
For the molecule `c1ccc(Sc2nc(-c3ccccc3)nc3ccsc23)cc1`, the inhibition was -19%.
In the case of `O=C(Cc1ccccc1)N1CCN(c2ccc(N3CCCC3)nn2)CC1`, the inhibition is -15.8%.
With `COc1ccc(NC(=O)Cc2noc(-c3cccc(OC)c3)n2)cc1`, the inhibition was -26.6%.
The result for `CSCc1cc(N2CCOCC2)nc(-c2ccccn2)n1` reads 23.5%.
`CC12C(=O)N(CCCN3CCOCC3)CC(=O)N1CCc1c2[nH]c2ccccc12` (stereo not drawn): the inhibition is 7.84%.
With `CCOc1nc2cccnc2n(CC(=O)Nc2ccc(F)cc2F)c1=O`, the inhibition was -13%.
`COc1ccccc1N(Cc1nc2nc(C)cc(C)n2n1)C(=O)c1ccccc1`: the inhibition was -0.203%.
Consider `CCc1nnc(-c2csc(S(=O)(=O)NC3CCCCCC3)c2)o1`, for which the inhibition is 16.4%.
As for `COc1ccc(CCNC(=O)CCCn2c(=O)c3ccccc3n(CC(=O)OCc3ccccc3)c2=O)cc1OC`, the inhibition was 64.1% (active).
`Cn1nnc2c1CCN(C(=O)C1CCC1)C2COCc1ccccc1` (stereo not drawn): the inhibition was -10.7%.
The result for `O=C(CN1CCN(CC(=O)Nc2ccc3c(c2)OCO3)CC1)Nc1ccc(F)cc1` reads -29.4%; that for `O=c1c(S(=O)(=O)c2cc(F)cc(F)c2)c[nH]c2ccc(F)cc12`, -13.9%.
Regarding `Cc1ccc(CNC(=O)c2cc(=O)nc3sc(N4CCCC(C)C4)nn23)cc1` (stereo not drawn), the inhibition is 30.1% (active).
To `O=C(CSc1ncnc2c1oc1ccccc12)NC1CCCC1` belongs 29.2%.
On to `O=C(Cn1cnc2c(sc3ccccc32)c1=O)Nc1ccc2c(c1)OCCO2`, for which the inhibition is -498%.
For the molecule `O=C(O)CCNC(=O)/C(=C/c1ccc(Cl)cc1)NC(=O)c1ccco1`, the inhibition is -2.38%.
In the case of `CSCc1c(C)noc1-c1cc(C)on1`, the inhibition was 8.31%.
Turning to `Oc1cccc2nc3c(O)cccc3nc12`, the inhibition is 55.9% (active).
In the case of `COc1ccc(CCNC(=O)CSc2cn(CCNC(=O)c3ccccc3C)c3ccccc23)cc1OC`, the inhibition was 36.5% (active).
On to `Cc1nc(-c2cccc(S(=O)(=O)Nc3ccccc3C)c2)no1`, for which the inhibition was -3.5%.
In the case of `c1ccc(Cn2nnc3c(N4CCCCC4)ncnc32)cc1`, the inhibition was 3.44%.
Take `Cc1ccc(S(=O)(=O)NC2=NC(c3ccccc3)c3cc(Cl)ccc3N2)cc1` (stereo not drawn): the inhibition was 43.7% (active).
`COc1ccc2c(Sc3ccccc3)c(C(=O)NCc3ccc4c(c3)OCO4)[nH]c2c1`: the inhibition was 7.37%.
Regarding `COc1cccc(NC(=O)c2nnn(Cc3nc(-c4cccc(C)c4)oc3C)c2N)c1`, the inhibition was -2.05%.
Consider `Cn1c(CCN2CCOCC2)nc2cc(NC(=O)c3ccco3)ccc21`, for which the inhibition is -0.464%.
With `Cc1ccc(NC(=O)CCOc2ccccc2)cc1S(=O)(=O)Nc1ccccc1Cl`, the inhibition was 30.4% (active).
In the case of `COc1ccc2ncc(S(=O)(=O)c3ccccc3)c(N3CCN(c4cccc(C)c4C)CC3)c2c1`, the inhibition is -1.48%.
In the case of `C=C1CCC2[C@](C)(CCC[C@]2(C)C(=O)OC)[C@H]1CCc1ccoc1/C=C/C(=O)O` (stereo partly drawn), the inhibition is 61.8% (active).
To `N#Cc1ccc(C(=O)Nc2cccc(-c3noc(C4CC4)n3)c2)c(F)c1` belongs 13.2%.
As for `O=C(Nc1ccc(Oc2ccccc2F)cc1)C1CCN(Cc2cccc(O)c2)CC1`, the inhibition is 23%.
In the case of `O=C(Cc1ccccc1)N1CCc2[nH]nc(-c3ccc(F)cc3)c2C1`, the inhibition is -4.25%.
To `O=C(CNC(c1ccccc1)c1ccccc1)Nc1ccc(F)cc1` belongs 13.6%; to `CNc1nc(C2CCNCC2)nc2c1CCN(S(=O)(=O)c1ccccc1Cl)C2`, -118%; to `CC(=O)Nc1onc(C)c1-c1ccc(C)c(S(=O)(=O)Nc2ccccc2)c1`, -17.6%.
As to `Cc1cncc(C(=O)N[C@@H]2CC[C@H]3Oc4ccccc4N[C@H]3[C@@H]2O)c1`, the inhibition was 6.67%.
The result for `CCS(=O)(=O)N1CCc2c(nc(C3CCCN3)nc2NC)C1` (stereo not drawn) reads -56.6%.
Consider `CCc1ccccc1N1C(=O)CN(S(C)(=O)=O)CC1(C)C(=O)NC1CCCCC1` (stereo not drawn), for which the inhibition was 19.9%.
As for `CCn1cc(-c2ccnc3cc(C(=O)NC4CCOCC4)nn23)c(C)n1`, the inhibition is -12.3%.
With `COc1ccccc1NC(=O)N1CCN(Cc2nc3ccccc3o2)CC1`, the inhibition is 7.46%.
Regarding `CSc1cccc(NC(=O)CCc2ccc3nc[nH]c3c2)c1`, the inhibition is -0.451%.
`Cc1nnc(NCc2ccc(Cl)cc2)[nH]c1=O`: the inhibition was 26%.
Regarding `COc1ccc(NS(=O)(=O)c2cc(NC(=O)CC(=O)c3ccc([N+](=O)[O-])cc3)ccc2C)cc1`, the inhibition is 29.7%.
With `Cc1ccc(NC(=O)Cc2nc(-c3ccccc3)n[nH]2)cc1`, the inhibition was 44.3% (active).
To `Cc1ccc(C)c(N2C(=O)CN(S(C)(=O)=O)CC2(C)C(=O)NCc2ccccc2)c1` (stereo not drawn) belongs -0.764%; to `COc1cccc(CNC(=O)c2ccc(-c3cncnc3)nc2)c1`, 17.3%; to `Cc1nc(-c2cnccn2)n(CC(=O)Nc2ccc(F)cc2)c(=O)c1C`, 2.83%.
Take `O=c1c2[nH]c3ccc(Cl)cc3c2ncn1Cc1cccnc1`: the inhibition is -14.2%.
Turning to `COCC(=O)N1CCCCCC1C1CCN(c2nn3cc(C)nc3s2)CC1` (stereo not drawn), the inhibition was 16.4%.
On to `O=C(Cn1cc(S(=O)(=O)Cc2ccccc2F)c2ccccc21)N1CCCCCC1`, for which the inhibition is 3.16%.
On to `COCCn1cnc2c(-c3ccccc3)cn(CC(=O)NCc3ccccc3)c2c1=O`, for which the inhibition is -28.3%.
As for `COc1ccccc1-n1ccnc(NC(=O)c2cccc(F)c2)c1=O`, the inhibition is 11%.
Consider `O=C(Oc1cccc([N+](=O)[O-])c1)C(c1ccccc1)c1ccccc1`, for which the inhibition was 25%.
Regarding `COc1ccc(CCNCc2c(C(=O)O)n(Cc3ccc(Cl)cc3)c3ccccc23)c(OC)c1OC`, the inhibition is 18.6%.
To `N#Cc1ccc(-c2cccc(C(F)(F)F)c2)n(Cc2c(F)cccc2Cl)c1=O` belongs 17.6%; to `Cc1ccc(NC(=O)Cc2sc(Nc3ccc(C)cc3)nc2O)cc1`, 53.6% (active).
For `COc1ccc(NC(=O)C2=C(C)Nc3ncnn3C2c2cccc(OCc3ccc(F)cc3)c2)c(OC)c1` (stereo not drawn), the inhibition is 60.3% (active).
`Cc1cc(=O)c2c(O)cccc2o1`: the inhibition was -221%.
As for `Cc1cc(=O)n(CC(=O)NCc2ccccc2)c(N2CCCC2)n1`, the inhibition is 0.241%.
With `CCC(=O)c1ccc(OCC(=O)Nc2ccc3nc(C)sc3c2)cc1`, the inhibition was -168%.
For `Cc1sc2nc(C3CC3)n(C3CCN(C(=O)C(C)C)CC3)c(=O)c2c1C`, the inhibition is 18.3%.
To `Cc1ccc(Cn2c(C)c(CNCCC3=CCCCC3)c(C(=O)O)c2C)cc1` belongs -1.85%; to `COc1ccc(-c2ocnc2C(=O)NCc2ccc(OC)c(OC)c2)cc1`, -6.37%; to `CCc1nnc(NC(=O)c2cc(-c3ccc(C)c(C)c3O)n[nH]2)s1`, 17.9%.
As to `O=C(O)/C(=C\c1ccc(Br)cc1)NC(=O)c1ccco1`, the inhibition is -0.242%.
Regarding `CC(C)N(C(=O)CSc1nc2ccc([N+](=O)[O-])cc2s1)C(C)C`, the inhibition was -147%.
The result for `Cc1ccc(C)c(N2CCN(c3nc4ccc(Cl)cc4nc3-n3nc(C)cc3C)CC2)c1` reads -8.16%; that for `COc1ccc(NC(=O)C(C)c2c(C)n[nH]c2C)cc1` (stereo not drawn), 23.5%.
